Screening data (PubChem BioAssay)
Sampled rows, rich in hits. Any-hit rate of the full collection: about 3.1%.
DENV2 CPE – inhibitors of DENV2 cytopathic effect | DENV2-infected cells, cytopathic effect rescue, plate reader | CPE inhibition, % at 9.99 µM | actives 1.7% (n = 350,000); in the data active means CPE inhibition above about 20%, passing the limit was not always enough; inconclusive means no clear call, values can overlap the other calls; tested in BHK-21 cells
dFosB act – activators of mouse delta FosB homodimer. P13346. purified delta FosB, TAMRA-CDK5 oligo fluorescence polarization; percent of positive-control signal above neutral wells. activation, % at 25 µM. actives 0.99% (n = 340,000);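 active means mean activation above about 17%, with every replicate also reaching it, limit read from the data, passing the limit was not always enough; inconclusive means only one of the two conditions met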
GSIS activator – primary screen for activators of insulin secretion dependent on glucose, INS-1E cells, GLuc reporter luminescence | INS-1E GLuc reporter insulin secretion, 2-3 h | activation, % at 16.6 µM | actives 0.61% (n = 370,000) | AID 743287;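 active means lowest replicate activation of at least 40%, so every replicate reaches that level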
RAD54 branch – inhibitors of human RAD54 branch migration; inhibition, % at 10.4 µM; RAD54 Holliday junction branch migration, FAM/BHQ fluorescence; AID 602329; Q92698; actives 0.14% (n = 360,000);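 active means mean normalized replicate activity at least 40 and at least half of replicates scoring 40 or more; inconclusive means only one of the two criteria met; inactive means mean below 40 and under half of replicates reaching 40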;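 further: inhibitors cause a drop in the FAM fluorescence signal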
RAD52 inh – blocks human RAD52 DNA annealing | P43351 | recombinant RAD52 DNA annealing, FRET fluorescence | inhibition, % at 18.7 µM | actives 0.46% (n = 360,000) | AID 651710;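 active means every replicate showing at least 50% inhibition; inconclusive means mean inhibition at least 50% but not in every replicate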
Target sequence (P43351 whole entry, looked up): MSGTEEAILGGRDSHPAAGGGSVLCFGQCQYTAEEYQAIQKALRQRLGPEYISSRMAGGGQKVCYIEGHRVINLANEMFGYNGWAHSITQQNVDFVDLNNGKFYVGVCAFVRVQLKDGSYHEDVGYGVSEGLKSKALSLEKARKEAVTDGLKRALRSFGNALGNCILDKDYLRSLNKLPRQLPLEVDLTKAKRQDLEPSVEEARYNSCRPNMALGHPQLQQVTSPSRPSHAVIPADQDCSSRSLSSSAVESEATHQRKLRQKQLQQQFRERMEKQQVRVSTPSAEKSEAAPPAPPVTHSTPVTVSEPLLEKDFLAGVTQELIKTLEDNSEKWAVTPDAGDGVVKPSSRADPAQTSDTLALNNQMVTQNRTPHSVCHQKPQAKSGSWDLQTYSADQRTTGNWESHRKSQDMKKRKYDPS
MLL AF4-AF9 inh – MLL-AF4/AF9 protein interaction inhibition; P42568; AlphaScreen, biotin-AF4 peptide binding to FLAG-AF9; inhibition, % at 10 µM; actives 0.47% (n = 350,000); AID 651704;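 active means every replicate reaching a set inhibition limit, whatever the replicate mean, cut at about 25% in these data; inconclusive means mean inhibition reaches that limit but some replicates miss it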
Large screens that a line does not name were inactive; ! = a repeat was not active.

COc1ccc(NC(=O)N[C@@H]2C=C[C@H](CC(=O)NC3CCCCC3)O[C@H]2CO)cc1	none (no result: dFosB act)
O=C(Nc1ccc(F)cc1)Nc1cc(OCC(F)(F)F)cc(OCC(F)(F)F)c1	GSIS activator 128 (no result: DENV2 CPE, RAD54 branch, RAD52 inh, MLL AF4-AF9 inh)
Cc1cc(C)cc(NC(=O)Cn2nnc(C(=O)NCCc3ccccc3)c2N)c1	dFosB act 83
C[C@@H]1CN([C@@H](C)CO)C(=O)c2cc(C3=CCCCC3)cnc2O[C@H]1CN(C)C(=O)Nc1cccc(F)c1	DENV2 CPE 29.7! (no result: dFosB act)
CCCCCCCCN1C(=O)[C@H](CC(=O)NCc2cccc(C(F)(F)F)c2)C[C@@]2(C(=O)OC)CC(C)(C)CC=C12	DENV2 CPE 44 (no result: dFosB act, RAD54 branch)
Nc1ccccc1O	none (no result: DENV2 CPE, GSIS activator, RAD52 inh, MLL AF4-AF9 inh)
Cc1ccc(/C=N/Nc2ccnc3cc(Cl)ccc23)c(C)c1	dFosB act 49.4
COC(=O)c1c(-c2ccc(N(C)C)cc2)sc2ccc(OC)cc12	none (no result: DENV2 CPE, GSIS activator)
Cn1c(/C(C#N)=C/c2ccc(O)cc2)nc2ccccc21	GSIS activator 42
COCC(=O)N(C)C[C@@H]1Oc2ncc(C#Cc3ccccc3)cc2C(=O)N([C@@H](C)CO)C[C@H]1C	none (no result: dFosB act)
CCN1CCN(c2ccc(S(=O)(=O)N3CCCCC3)cc2NC(=O)c2ccc([N+](=O)[O-])s2)CC1	MLL AF4-AF9 inh 28.8
Cc1cccc(NNC(=O)C(=O)NNc2cccc(C)c2)c1	DENV2 CPE inconclusive
CCCN1CCC(=O)N([C@H](CN=[N+]=[N-])Cc2ccccc2)CC1	MLL AF4-AF9 inh 43
O=C(Nc1cccc(-c2nc3cccnc3s2)c1)c1cccnc1Cl	none
COc1ccc(CC(N)c2csc(NC(=O)c3ccc(OC)cc3)n2)cc1 (stereo not drawn)	DENV2 CPE 37 (no result: dFosB act)
Cc1noc(C)c1NC(=O)N[C@@H]1CC[C@H](CC(=O)NCc2ccc(Cl)c(Cl)c2)O[C@@H]1CO	none (no result: dFosB act)
Cc1cccc(C)c1NC(=O)Cn1c(=O)n(CCC(=O)NCc2ccco2)c(=O)c2sccc21	none (no result: DENV2 CPE, RAD54 branch, RAD52 inh, MLL AF4-AF9 inh)
C[C@H](CO)N1C[C@H](C)[C@@H](CN(C)C(=O)Nc2ccc(F)cc2)Oc2cc(-c3ccc(F)cc3)ccc2S1(=O)=O	none (no result: DENV2 CPE, dFosB act, RAD54 branch, RAD52 inh, MLL AF4-AF9 inh)
Cc1cccc(-c2ccc([C@@H]3[C@H]4CN(S(=O)(=O)c5cn(C)cn5)CCCCN4[C@H]3CO)cc2)c1	none (no result: dFosB act)
COc1ccccc1NC(=O)N1CC(=O)N2[C@H](CO)[C@@H](c3ccc(-c4ccc(C)cc4)cc3)[C@@H]2C1	none (no result: dFosB act, RAD54 branch)
C[C@@H]1CN([C@H](C)CO)C(=O)c2cc(NC(=O)NC3CCCCC3)ccc2O[C@@H](C)CCCCO[C@@H]1CN(C)C(=O)C1CCCCC1	none (no result: dFosB act)
COc1ccc(CCC(=O)Nc2cc(S(=O)(=O)N3CCOCC3)ccc2OC(C)C)cc1	DENV2 CPE 70.4
N[C@@H](CO)c1nnc([C@H](CCC(=O)O)NC(=O)C2CCNCC2)o1	none
COc1ccc(CC(=O)OCC(=O)c2ccc(OC)cc2)cc1	none (no result: DENV2 CPE, RAD54 branch, RAD52 inh, MLL AF4-AF9 inh)
CNC[C@@H]1Oc2ccc(NC(=O)Nc3ccc(C(F)(F)F)cc3)cc2CC(=O)N([C@H](C)CO)C[C@H]1C	none (no result: dFosB act)
COc1ccc(/C=C2\C(=O)OCc3cc(OC)c(OC)cc32)cc1OC	GSIS activator 103 (no result: DENV2 CPE, RAD52 inh, MLL AF4-AF9 inh)
C[C@H]1CN(C)C(=O)c2cc(N)ccc2O[C@@H]1CN(C)S(C)(=O)=O	none (no result: DENV2 CPE, dFosB act, RAD54 branch, RAD52 inh, MLL AF4-AF9 inh)
N#Cc1c(-c2cccc(Br)c2)cc(-c2cccnc2)nc1N	GSIS activator 90 (no result: DENV2 CPE, RAD52 inh, MLL AF4-AF9 inh)
COc1ccc2c(c1)[C@@H](NC(=O)C(F)(F)F)[C@@H]1CCCC[C@]21c1ccccc1	none (no result: dFosB act, RAD54 branch, MLL AF4-AF9 inh)
C[C@@H]1CN([C@H](C)CO)C(=O)c2cccc(NC(=O)Nc3ccccc3)c2O[C@H]1CN(C)Cc1ccc(C(=O)O)cc1	DENV2 CPE 22 (no result: dFosB act)
O=C(NC(=S)N1CCN(c2ccccc2)CC1)c1c(F)cccc1F	DENV2 CPE 74.5
COc1ccccc1CCn1cnc(-c2ccc(F)cc2)c1CC(C)C	GSIS activator 120 (no result: dFosB act, RAD54 branch)
COc1cc2c(cc1OC)/C(=C/c1ccc(Cl)cc1)C(=O)OC2	GSIS activator 62 (no result: DENV2 CPE, RAD52 inh)
COCCNC(=O)C[C@@H]1C[C@H]2c3cc(NC(=O)Nc4ccc(OC)cc4)ccc3O[C@H]2[C@H](CO)O1	DENV2 CPE 23 (no result: dFosB act)
COC(=O)c1ccc(Oc2ccc(C(F)(F)F)cn2)cc1	GSIS activator 56 (no result: RAD54 branch)
CCCNC(=O)[C@H]1[C@H](CO)[C@H]2Cn3c(ccc(C4=CCCCC4)c3=O)[C@@H]1N2CCC	DENV2 CPE inconclusive (no result: dFosB act)
O=C(Nc1ccc(F)cc1)N1C[C@@H]2N[C@H](C1)C2c1ccc(-c2ccccc2F)cc1 (stereo partly drawn)	RAD52 inh 55.3! (no result: dFosB act, RAD54 branch)
CN=c1scc(-c2cccs2)n1/N=C/c1ccc(O)c(O)c1O	MLL AF4-AF9 inh 40 (no result: RAD54 branch)
Cc1ccc(S(=O)(=O)Nc2ccc3c(c2)C(=O)N([C@@H](C)CO)C[C@H](C)[C@@H](CN(C)S(C)(=O)=O)OCCCC[C@H](C)O3)cc1	DENV2 CPE 29 (no result: dFosB act)
CCCCCCN1C[C@H](n2cc(COC(=O)c3ccccc3)nn2)[C@@H](O)C[C@@H]1c1ccccc1	none (no result: dFosB act)
CCCNC(=O)Nc1ccc2c(c1)C(=O)N(C)C[C@H](OC)[C@@H](C)CN(C(=O)C1CCOCC1)[C@@H](C)CO2	none (no result: dFosB act)
Cc1ccc(O)c(CP(=O)(c2ccccc2)c2ccccc2)c1	GSIS activator 44
C[C@H]1CN([C@@H](C)CO)C(=O)c2cc(NS(=O)(=O)c3ccc(F)cc3)ccc2O[C@H]1CN(C)S(=O)(=O)c1ccc(Cl)cc1	DENV2 CPE 26 (no result: dFosB act)
COc1ccc(S(=O)(=O)N(C)C[C@@H]2Oc3ccc(NC(=O)Nc4ccc5c(c4)OCO5)cc3CC(=O)N([C@@H](C)CO)C[C@H]2C)cc1	DENV2 CPE 31 (no result: dFosB act)
CC=Cc1ccc2n(c1=O)C[C@H]1[C@H](CO)[C@@H](C(=O)N3CCCCC3)N(CC3CC3)[C@@H]21 (mixture of isomers)	none (no result: dFosB act)
COc1ccc(/C(N)=N/OC(=O)c2ccco2)cc1OC	none (no result: RAD54 branch)
C[C@H]1CN([C@@H](C)CO)C(=O)Cc2cc(NC(=O)CCCN(C)C)ccc2O[C@H]1CN(C)S(=O)(=O)c1ccc(Cl)cc1	none (no result: dFosB act)
Cn1nc(-c2ccc(Cl)cc2)c2cc(C(=O)NCCCN3CCOCC3)sc21	RAD54 branch 84.2 (no result: DENV2 CPE, GSIS activator, RAD52 inh, MLL AF4-AF9 inh)
CCOC(=O)c1sc2ncn(/N=C/c3cccnc3)c(=O)c2c1C	GSIS activator 51.5 (no result: DENV2 CPE, RAD52 inh, MLL AF4-AF9 inh)
Cc1ccccc1-c1ccc([C@@H]2[C@H](CO)N3CCCCN(S(C)(=O)=O)C[C@@H]23)cc1	none (no result: dFosB act)
